# Screening results from PubChem.
# aSyn yeast inh: rescues yeast growth from alpha-synuclein toxicity | Yeast expressing alpha-synuclein, growth rescue, BacTiter-Glo, 24 h | Potency, µM (doses to about 46.1 µM), for the others: top-dose growth rescue (activation), most hits filed as activators | 0.14% of 370,000 active; note: % of control where 0% means no effect; nearly all actives have a fitted effect of over 65% in size
#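 Galactose-induced alpha-syn yeast (OD600=0.02, raffinose-pregrown) + pinned cpd, 24 hr, 30 deg C; growth by BacTiter-Glo luminescence. Growth restoration scores as activation.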
# TDP-43 yeast inh: inhibitors of TDP-43 toxicity in yeast; AID 652104; 1.8% of 410,000 active; TDP-43 expressing yeast growth rescue, BacTiter-Glo, 24 h; Potency, µM (doses to about 46.1 µM), without a hit: at the highest dose growth rescue (activation), actives largely listed as activators; note: % of control where 0% means no effect; nearly all actives have a fitted effect of over 50% in size
#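 Readout is BacTiter-Glo luminescence of cell growth, so inhibitors register as activators. TDP-43-expressing yeast at OD600=0.02 in galactose medium, after raffinose pregrowth to mid-log, were incubated with compound for 24 hr at 30 deg C.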
# Abeta yeast res: compounds reversing amyloid beta toxicity in yeast. yeast expressing A-beta42, growth rescue, OD600, 48 h; response scale: 0% DMSO, 100% iron-clioquinol control. Potency, µM (titrated, usually from 46.1 µM), hits mostly activators. 0.063% of 410,000 active. AID 1347071; note: nearly all actives have a fitted effect of over 55% in size
#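 Growth rescue measured by 600 nm absorbance after 48 h yeast culture at 30 C with compound. Values normalized between DMSO and an equimolar ferric chloride plus clioquinol control.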
# Mito fusion yeast: mitochondrial division inhibition or fusion activation; AID 485298; S. cerevisiae fusion-defective mutant growth rescue, CellTiterGlo 48 h; Potency, µM (series often up to 46.1 µM), without a hit: at the top dose growth rescue (activation), actives largely listed as activators; 0.23% of 320,000 active; note: % of control where 0% means no effect; nearly all actives have a fitted effect of over 45% in size
#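 Read-out: ATP-based luminescence (CellTiterGlo, 10 min ambient) reporting growth of fusion-defective ts yeast after 48 hours at 37C on glycerol/ethanol YPEG medium in the presence of compound.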
# FUS yeast rescue: rescues growth of FUS-expressing yeast. S. cerevisiae FUS-expressing, growth rescue, OD600, 24 h. Potency, µM (highest dose often 76.6 µM), most hits filed as activators. 0.24% of 390,000 active;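 note: plate controls were DMSO vehicle for no effect and reference control for full effect; nearly all actives have a fitted effect of over 55% in size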
#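 Toxicity suppression screen in FUS-yeast. Cells induced with 2% galactose, starting OD 0.005, treated 24hr at 30C with compounds at multiple final concentrations; growth by OD600.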
# * hit, by the source's call; i = inactive; ? = inconclusive; . = no result given; [ ] = dose if it differs, or a comment. A selection: hits, their analogues and other compounds. The true share with any hit is near 2.2%. Calls come from the whole dose curve; as a rule, active = well fitted curve in the direction sought with a large enough effect; inconclusive = small, poorly fitted or top-dose-only effect, or another doubt; inactive = no such curve, though single readings can be large; an effect the other way counts as inactive or inconclusive. Potency is the fitted concentration of half-maximal effect.
SMILES,aSyn yeast inh,TDP-43 yeast inh,Abeta yeast res,Mito fusion yeast,FUS yeast rescue
COc1ccc(NC(=O)C2Cc3c(-c4ccc(Cl)cc4)ccnc3O2)cc1OC (stereo not drawn),6.4%,35.5µM*,i,.,i
Cc1ccc(NC(=O)CN2C(=O)CCSc3ccccc32)c(C)c1,2.9%,15.8µM*,i,.,i
CSc1ccc(S(=O)(=O)Nc2ccc3c4c(cccc24)CC3)cc1,12.6µM*,14.1%,i,-9.0%,i
COCC#Cc1cnc2c(c1)C(=O)N([C@H](C)CO)C[C@H](C)[C@@H](CN(C)S(=O)(=O)c1ccccc1)O2,0.6%,0.0%,i,.,i
COc1cccc(N/C(SCc2ccccc2C)=C(/C#N)C(=O)NCc2cccs2)c1,3.5%,7.9%,i,-4.5%,.
Cc1ccccc1N=C1SC(CC(=O)Nc2ccc3ccccc3c2)C(=O)N1Cc1ccccn1 (stereo not drawn),?,28.2µM*,i,12.3%,i
O=C(CCc1ccccc1)N[C@H]1[C@H](OCc2ccccc2)CCC[C@@]12C(=O)N(Cc1ccccc1)c1ccccc12,.,.,.,.,i
COc1ccc(/C=N/NC(=O)c2ccc(NC(C)=O)cc2)cc1COc1ccc(F)cc1F,-4.1%,9.2%,i,-5.8%,25.1µM*
CCCCCCN1C[C@H](n2cc(COC(=O)c3ccccc3)nn2)[C@@H](O)C[C@@H]1c1ccccc1,11.1%,29.5%,i,.,i
Cc1ccc(-c2nc(C)sc2CC(=O)OCC(=O)Nc2ccc(F)c(Cl)c2)cc1,-6.2%,25.1µM*,?,.,i
Cc1nnc(SCc2nc(N)nc(Nc3ccccc3)n2)s1,-0.7%,-3.6%,i,1.3%,i
O=C(/C=C/c1ccco1)NC(=S)NNC(=O)c1ccco1,11.2µM*,?,?,-10.3%,i
COc1ccc(OC)c(NC(=O)N2CCN(S(=O)(=O)c3ccc4c(ccn4C)c3)CC2)c1,?,18.5%,i,.,?
OC[C@@H]1CN(Cc2ccccc2)C[C@H](n2cnc3c(N4CCN(c5ccccc5)CC4)ncnc32)O1,26.8%,16.8%,i,.,20µM*
CCn1cc2c(n1)-c1c(oc(C(=O)Nc3cccc(C(F)(F)F)c3)c1C)CC2,.,8.6%,i,.,i
Cc1cc(C)cc(C(=O)Nc2c(C(=O)Nc3ccccc3F)oc3ccccc23)c1,.,-14.8%,i,.,i
CN(C(=S)NC1CCCCC1)C1(c2ccccc2Cl)CCCCC1=O (stereo not drawn),1.5%,-10.9%[9.22 µM],?,20µM*,i
COc1ccc(/C(O)=C/C(=O)C(=O)NNC(=O)c2ccccc2)cc1,19.3%,-49.1%,i,-10.4%,i
CC(C(=O)c1ccccc1)[n+]1cccc(Cl)c1 (stereo not drawn),-6.9%,.,.,.,.
CCOC(=O)c1noc2nc(C)n(CC(=O)Nc3cccc(OC)c3)c(=O)c12,.,-20.1%,i,.,i
CC(=O)Nc1ccc(S(=O)(=O)N(C)CC(=O)N/N=C/c2ccncc2)cc1,1.3%,-1.3%,i,22.4µM*,i
COc1ccc(-c2nnc(-c3cccnc3)o2)cc1,-16.8%,22.4µM*,i,-0.8%,i
C=CC[C@@H](CC(=O)N[C@H](CO)Cc1ccccc1)C(=O)N[C@H](COC(=O)[C@@H](CC=C)Cc1ccc(F)cc1)C(C)(C)C,-10.0%,16.6%,i,.,15.8µM*
O=C(c1cc(-c2ccccc2Cl)nc2ccccc12)N1CCN(c2ccccc2O)CC1,-18.1%,20µM*,i,?,i
CC(C)CCNC(=O)c1ccc2c(c1)N(Cc1ccccc1F)C(=O)c1ccccc1S2=O (stereo not drawn),.,3.4%,i,.,i
SMILES,aSyn yeast inh,TDP-43 yeast inh,Abeta yeast res,Mito fusion yeast,FUS yeast rescue
Cc1ccc2sc(NNC(=O)C3COc4ccccc4O3)nc2c1C (stereo not drawn),-4.4%,7.08µM*,i,15.1%,i
COc1cc(C(=O)Nc2ccc(C(C)=O)cc2)c(Br)c(OC)c1OC,-10.0%,4.7%,i,0.6%,.
O=C(NNC(=S)NCc1ccccc1)c1ccc2c(c1)OCO2,-3.2%,13.8%,i,-3.3%,i
Cc1nc(Nc2ccccc2O)c2oc3ccccc3c2n1,-1.7%,11.8%,i,-8.3%,i
O=C(Cc1ccc(OCCCc2ccccc2)cc1)NO,0.0%,.,.,.,.
Cn1c(=O)c(-c2ccccc2[N+](=O)[O-])c(Cl)c2ccccc21,10.3%,15.8µM*,i,-4.9%,i
Cc1cccc(-c2cc(NC=O)c3ncc(-c4cccc(C(=O)N(C)C)c4)n3c2)c1,1.7%,15.4%,i,.,i
CC(=O)C1=C(C)NC(SCC(=O)c2cc(Cl)ccc2Cl)=C(C#N)C1c1ccco1 (stereo not drawn),-7.6%,-28.6%,i,22.6%,25.1µM*
